Measurements: PubChem BioAssay AID1159580 (chemical genetic matrix, 2015)
The whole screen tested about 5,500 compounds, of which about 2,000 (36%) were called active. Another 18% or so got no clear call; they are omitted. Rule as the data show it: active = normalized growth mostly below about 0.91 (no sharp cut-off); inconclusive = no clear call, values can overlap the other calls; inactive = mostly above about 0.92. This is one part of the list.

Assay: chemical genetic growth profiling, strain panel (AID 1159580);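 also: tested at 20 µM; growth read once vehicle control cultures reached saturation at 30 °C; 1 = growth at the plate median or of vehicle wells; lower values mean less growth of the strain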
Conditions: growth OD
[1] = S. cerevisiae deletion strains, locus YAL013W, strain DEP1, active compounds read low
[2] = S. cerevisiae deletion strains, locus YBR229C, strain ROT2, active compounds read low
[3] = S. cerevisiae deletion strains, locus YDL101C, strain DUN1, active compounds read low
[4] = S. cerevisiae deletion strains, locus YDR150W, strain NUM1, active compounds read low
[5] = S. cerevisiae deletion strains, locus YEL061C, strain CIN8, active compounds read low
[6] = S. cerevisiae deletion strains, locus YGR078C, strain PAC10, active compounds read low
[7] = S. cerevisiae deletion strains, locus YHR030C, strain SLT2, active compounds read low
[8] = S. cerevisiae deletion strains, locus YHR087W, strain rtc3, active compounds read low
[9] = S. cerevisiae deletion strains, locus YJL187C, strain SWE1, active compounds read low
[10] = S. cerevisiae deletion strains, locus YJR043C, strain POL32, active compounds read low
[11] = S. cerevisiae deletion strains, locus YJR075W, strain HOC1, active compounds read low
[12] = S. cerevisiae deletion strains, locus YKL190W, strain CNB1, active compounds read low
[13] = S. cerevisiae deletion strains, locus YLR039C, strain RIC1, active compounds read low
[14] = S. cerevisiae deletion strains, locus YLR058C, strain SHM2 (second series), active compounds read low
[15] = S. cerevisiae deletion strains, locus YLR085C, strain ARP6, active compounds read low
[16] = S. cerevisiae deletion strains, locus YLR262C, strain YPT6, active compounds read low
[17] = S. cerevisiae deletion strains, locus YML094W, strain GIM5, active compounds read low
[18] = S. cerevisiae deletion strains, locus YMR219W, strain ESC1, active compounds read low
[19] = S. cerevisiae deletion strains, locus YMR263W, strain SAP30, active compounds read low
[20] = S. cerevisiae deletion strains, locus YNL153C, strain GIM3, active compounds read low
[21] = S. cerevisiae deletion strains, locus YNL298W, strain CLA4 (second series), active compounds read low
[22] = S. cerevisiae deletion strains, locus YNL322C, strain KRE1, active compounds read low
[23] = S. cerevisiae deletion strains, locus YNR030W, strain Alg12, active compounds read low
[24] = S. cerevisiae deletion strains, locus YOL006C, strain TOP1, active compounds read low
[25] = S. cerevisiae deletion strains, locus YPL055C, strain LGE1, active compounds read low
[26] = S. cerevisiae deletion strains, locus YPL241C, strain CIN2, active compounds read low
[27] = S. cerevisiae deletion strains, locus YPR135W, strain CTF4, active compounds read low
[28] = S. cerevisiae strains, strain wild type, active compounds read low
[29] = S. cerevisiae deletion strains, locus YCL061C, strain MRC1, active compounds read low

Measured: normalized growth

CSc1ncc(C#N)c2nc(-c3ccc(N(C)C)cc3)nn12
inactive: [1] 1.01 | [2] 0.991 | [3] 0.974 | [4] 0.966 | [5] 1 | [6] 0.983 | S. cerevisiae deletion strains, locus YGR229C, strain SMI1, active compounds read low 1 | [7] 1 | [8] 1.05 | [9] 1.01 | [10] 0.975 | [11] 0.994 | [12] 1.01 | [13] 1.08 | [14] 1.02 | [15] 1.02 | [16] 1.09 | [17] 1.05 | [18] 1.01 | [19] 1.01 | [20] 0.985 | [21] 1.04 | [22] 1 | [23] 1.03 | [24] 1.04 | [25] 1.01 | [26] 1.01 | [27] 0.968 | [28] 1

Fc1cc(F)cc(COc2cc(Cl)cc(Cl)c2)c1
inactive: [1] 1 | [2] 0.987 | [29] 0.96 | [3] 1.01 | S. cerevisiae deletion strains, locus YDL134C, strain PPH21, active compounds read low 0.992 | [4] 0.885 | [5] 1.01 | [6] 0.96 | [8] 0.959 | [9] 0.968 | [10] 0.985 | [11] 0.913 | [12] 0.967 | [13] 1.01 | [14] 0.972 | [15] 0.822 | [16] 0.943 | [17] 1.01 | [18] 0.984 | [19] 0.97 | S. cerevisiae deletion strains, locus YMR307W, strain GAS1, active compounds read low 0.739 | [20] 1 | [21] 0.919 | [22] 0.987 | [23] 0.928 | [24] 0.8 | [25] 0.922 | [27] 0.886 | [28] 0.96
active: [7] 0.522 | [26] 0.832

O=S(=O)(Oc1ccc(OCc2ccccc2)cc1)c1cc(Cl)cc(Cl)c1
inactive: [1] 1.01 | [2] 1.01 | [29] 1.01 | [3] 0.987 | [4] 1 | [5] 0.959 | [6] 1 | [7] 0.881 | [8] 0.983 | [9] 1 | [10] 1.01 | [11] 1.01 | [13] 1.01 | [14] 1.01 | [15] 0.943 | [16] 0.985 | [17] 0.966 | [18] 0.993 | [19] 1.01 | [20] 0.998 | [21] 1.01 | [22] 1 | [23] 0.998 | [24] 0.779 | [25] 0.969 | [26] 1 | [27] 0.988 | [28] 1
